Measured values as given in PubChem BioAssay (NCI).
The panel holds about 83,000 compounds, 20% with a hit somewhere; the sample as a whole holds those more often.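 Negative percent growth values reflect cell death: -40 means 40% of the cells present at the start died, and -100 means all died.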 Activity calls are given as the source filed them. How the source made its calls: active means growth percent below 10; inactive means the rest.

What was measured:
Experiment in all cases: NCI-60 one-dose screen, 48 h (100 = growth as untreated, 0 = no growth, -100 = all killed)
Conditions in all cases: 10 µM unless noted
[1] = tested on: SR leukemia
[2] = tested on: RPMI-8226 leukemia
[3] = tested on: OVCAR-8 ovarian
[4] = tested on: OVCAR-5 ovarian
[5] = tested on: OVCAR-4 ovarian
[6] = tested on: SK-OV-3 ovarian
[7] = tested on: IGROV1 ovarian
[8] = tested on: OVCAR-3 ovarian
[9] = tested on: NCI/ADR-RES ovarian
[10] = tested on: HS 578T breast

Measured: growth

CC(C)c1ccc2c(N)c(C(=O)Nc3ccc(C(F)(F)F)cn3)sc2n1
inactive: [1] 41.9% | [2] 37.9% | [3] 63.8% | [4] 89.9% | [5] 32.4% | [6] 83.9% | [7] 81.2% | [8] 83% | [9] 25%

COc1cc(-c2ccc(/C=N/NC(=O)c3[nH]c4ccc(Br)cc4c3-c3ccccc3)o2)cc(OC)c1OC
inactive: [1] 78% | [2] 63.2% | [3] 67.2% | [4] 99.6% | [5] 92.3% | [6] 92.6% | [7] 95.1% | [8] 95.6% | [9] 59%

COc1ccc(-c2nc(SC(C)C)nc(NCCc3c[nH]c4ccccc34)c2C#N)cc1
active: [1] 2.63%
inactive: [2] 16.3% | [3] 66.5% | [4] 65.4% | [5] 57.1% | [6] 72% | [7] 94.3% | [8] 63.8% | [9] 32.5%

N#Cc1c(-c2ccccc2Cl)cc(-c2ccc3ccccc3c2)[nH]c1=O
active: [5] -46% | [8] -7.55%
inactive: [1] 48.9% | [2] 61.5% | [3] 12.2% | [4] 44.1% | [6] 52.1% | [7] 48.2% | [9] 13.4%

Cc1ccc2c(N)c(C(=O)Nc3ccc(-c4ccccc4)cc3)sc2n1
inactive: [1] 43.1% | [2] 49.2% | [3] 73.4% | [4] 71% | [5] 47.3% | [6] 60.3% | [7] 72.5% | [8] 79.1% | [9] 50.5%

C=C1CC[C@@H]2[C@]3(C)COC(c4cn(-c5ccccc5)nc4-c4cccc([N+](=O)[O-])c4)O[C@@H]3CC[C@@]2(C)[C@@H]1C/C=C1/C(=O)OC[C@H]1O (some centres not stated)
active: [1] -16.7% | [2] -42.4% | [3] -38.1% | [4] -24.1% | [7] -25% | [9] -42.6%
inactive: [5] 14% | [6] 93% | [8] 15.1%

CSc1ccc(NC(=O)c2ccc3nn(/C(C#N)=C/c4ccccn4)nc3c2)cc1
active: [1] -6.88% | [2] -35.4% | [3] -44.2% | [4] -87.6% | [5] -57.2% | [6] -2.79% | [7] -87.4% | [8] -85% | [9] -35.7%

CN(C)c1ccnc(NCCCSC(c2ccccc2)(c2ccccc2)c2ccccc2)c1
active: [1] -55.5% | [2] -58.9%
inactive: [3] 59.4% | [4] 84.5% | [5] 33.4% | [6] 63% | [7] 50.5% | [8] 49.6% | [9] 40.4%

Cn1nc(C(F)(F)F)cc1-c1cc(Cl)c(COc2ccc(Cl)cc2)c(-c2ccc(Cl)c(C(F)(F)F)c2)c1O
inactive: [5] 13.9%
active: [1] -32.4% | [2] -39.2% | [3] -25.6% | [4] -1.15% | [6] -14.5% | [7] 5.06% | [8] -8.73% | [9] -34.8%

CCS(=O)(=O)N1CCCC(C(=O)Nc2nc3ccc(NC(=O)c4ccc(F)c(OC)c4F)cc3s2)C1 (configuration not stated)
inactive: [1] 27.8% | [2] 30.4% | [3] 57.7% | [4] 101% | [5] 39.4% | [6] 70.2% | [7] 80.9% | [8] 62.3% | [9] 52%

CSc1ccc(NC(=O)c2ccc3nnn(/C(C#N)=C/c4ccccn4)c3c2)cc1
inactive: [6] 25.5%
active: [1] -6.85% | [2] -32.6% | [3] -60.6% | [4] -78.6% | [5] -97.4% | [7] -76.7% | [8] -70.7% | [9] -83.9%

CC(=O)Nc1ccc(-c2cn(-c3cccc(C(=O)Nc4ccc(N5CCN(C)CC5)cc4)c3)nn2)cn1
inactive: [1] 68% | [2] 70.4% | [3] 81.6% | [4] 107% | [5] 93.4% | [6] 93.8% | [7] 88% | [8] 109% | [9] 89.2%

O=C(N/N=C/c1ccc(-c2ccc(O)cc2)o1)c1[nH]c2ccc(Br)cc2c1-c1ccccc1
active: [1] -9.54% | [2] -9.92% | [3] -33.5% | [4] 1.22% | [7] -17.3% | [8] -41.1% | [9] -12.1%
inactive: [5] 24.4% | [6] 19.6%

CN(C)CCn1c2ccccc2c2nc3cc4ccccc4cc3nc21
active: [1] 5.18% | [3] -46.8% | [4] 8% | [7] -9.73% | [9] -19.4%
inactive: [2] 14.4% | [5] 48% | [8] 46.6% | [10] 42.7%

Cc1ccc2c(N)c(C(=O)Nc3ccc(OC(F)(F)F)cc3)sc2n1
inactive: [1] 56.5% | [2] 46.9% | [3] 76.2% | [4] 84.5% | [5] 52.1% | [6] 68.2% | [7] 61.5% | [8] 83% | [9] 52.4%

COc1cc(C2CC(c3cc(OC)c(OC)c(OC)c3)=Nc3c(N)nc(N)nc3N2)ccc1Oc1nc(NCCO)nc(N2CCOCC2)n1 (configuration not stated)
inactive: [1] 93.1% | [2] 95.5% | [3] 99.9% | [4] 106% | [5] 107% | [7] 104% | [8] 107% | [10] 95% | [9] 97.6%

CC12CC[C@@H]3[C@]4(C)COC(c5c(F)cccc5F)O[C@@H]4CC[C@@]3(C)[C@@H]1CC(C1=CCOC1=O)O2 (some centres not stated)
inactive: [1] 55.6% | [2] 40.4% | [3] 59.8% | [4] 85.6% | [5] 70.1% | [6] 77.2% | [7] 79.1% | [8] 88.1% | [9] 59%

NS(=O)(=O)c1ccc(-n2cc(-c3cccc(NC(=O)c4cc(C(F)(F)F)cc(C(F)(F)F)c4)c3)nn2)cc1
inactive: [1] 47.4% | [2] 90% | [3] 40.7% | [4] 70.5% | [5] 85.9% | [6] 68.4% | [7] 63.1% | [8] 78.5% | [9] 81.6%

COc1cccc(/C=C/c2nc3ccccc3c(=O)n2CC(=O)Nc2ccc(Cl)cc2)c1
active: [5] -11.4%
inactive: [1] 79.7% | [2] 88.3% | [3] 48.8% | [4] 73.5% | [6] 76.8% | [7] 77.3% | [8] 35.5% | [9] 69.3%

CCN(CC)c1ccnc(CNCCSC(c2ccccc2)(c2ccccc2)c2ccc(C)cc2)c1
active: [1] -60.8% | [2] -42% | [3] -90.3% | [4] -70.6% | [5] -21% | [7] -30.9% | [8] -88.4% | [10] -49.3% | [9] -84.3%

C(=C\c1cc(/C=C/c2ccccc2)c2ccccc2n1)/c1ccccc1
inactive: [1] 36.7% | [2] 25.3% | [3] 78.4% | [4] 136% | [5] 98.6% | [6] 121% | [7] 118% | [8] 103% | [9] 69.7%

O=C(Nc1cccc(-n2cnc3cc(-c4ccc(O)cc4)ccc32)c1)C1CC1
active: [8] -2.16%
inactive: [1] 21.6% | [2] 25.5% | [3] 17.9% | [4] 41.2% | [5] 49.6% | [6] 35.5% | [7] 28.2% | [9] 24.8%

N#Cc1c(-c2cccc(Cl)c2Cl)cc(-c2c[nH]c3ccccc23)[nH]c1=O
inactive: [1] 42.3% | [2] 44.4% | [3] 72.5% | [4] 83.9% | [5] 75.2% | [6] 94.4% | [7] 71% | [8] 86.1% | [9] 76.5%

Cc1c(C(=O)NNC(=O)c2ccc(Cl)cc2)nnn1-c1ccc(Br)cc1
inactive: [1] 84.3% | [2] 98.2% | [3] 103% | [4] 95.2% | [5] 96.5% | [6] 90.2% | [7] 105% | [8] 115% | [9] 97.5%

CSc1ccccc1NC(=O)c1ccc2nnn(/C(C#N)=C/c3ccccn3)c2c1
inactive: [6] 63.1%
active: [1] -5.23% | [2] -29% | [3] -86.6% | [4] -95% | [5] -96.5% | [7] -81.8% | [8] -81.9% | [9] -44.2%

N#Cc1cnn(C(=O)c2ccccc2Br)c1NC(=O)c1ccc(Br)cc1Cl
inactive: [1] 78.2% | [2] 102% | [3] 104% | [4] 102% | [5] 101% | [6] 86.7% | [7] 115% | [8] 119% | [9] 98.7%

N#Cc1c(-c2cccc3ccccc23)cc(-c2cccc(OCC(=O)O)c2)[nH]c1=O
inactive: [1] 87.2% | [2] 96.5% | [3] 98.9% | [4] 89.9% | [5] 91.9% | [6] 108% | [7] 110% | [8] 104% | [9] 99%

CC1=C(C(=O)c2ccccc2)C(c2ccc(-n3cncn3)cc2)n2c(nc3ccccc32)N1 (configuration not stated)
inactive: [1] 76.9% | [2] 63.4% | [3] 91.4% | [4] 97.3% | [5] 71.8% | [6] 79.3% | [7] 83.1% | [8] 107% | [9] 85.6%
